A short description of experiment [1]: E. coli DRC41 culture turbidity changes, primary screen, E. coli filamentation inducer project, strain DRC41, OD650, 48 h (AID 1152).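 Also: E. coli MC1000 strain DRC41 lacking acrAB efflux pump and sulA.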 To be noted: E. coli DRC41 (acrAB sulA), higher = more signal, called active from +8 up or from −8 down.
Experiment [2] in a line: small-molecule binders of probe aLefty1, primary screen, biochemical, small-molecule microarray, 635/667 nm fluorescence (AID 1153).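 Also: score merges spot fluorescence with signal-to-noise ratio from the scanned slide images.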 To be noted: higher = more signal.
A short description of experiment [3]: PSAC antagonists in infected red cells, primary screen, cell-based, P. falciparum Indochina, OD700, 1 h (AID 1154). To be noted: P. falciparum Indochina infected RBC osmotic lysis, higher = more signal, called active from +8 up or from −8 down.
Experiment [4] can be described thus: PSAC antagonists in infected red cells, primary screen, cell-based, P. falciparum Indochina, OD700, 2 h (AID 1155).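 Also: lysis reports solute entry through the parasite surface anion channel PSAC; channel blockers reduce lysis of infected cells.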 As to conditions: P. falciparum Indochina infected erythrocytes, osmotic lysis OD700; higher = more signal, called active from +8 up or from −8 down.
A short description of experiment [5]: osmotic lysis modulators in infected erythrocytes, primary screen, PSAC antagonist project, cell-based, P. falciparum Indochina, OD700, 3 h (AID 1156). As to conditions: higher = more signal, called active from +8 up or from −8 down.
Experiment [6] in a line: PSAC antagonists in infected red cells, primary screen, cell-based, P. falciparum Indochina, OD700, 18 h (AID 1157). As to conditions: P. falciparum Indochina infected erythrocytes, osmotic lysis OD700, 18 h; higher = more signal, called active from +8 up or from −8 down.
The nature of experiment [7]: modulators of S6 phosphorylation in cells, primary screen, cell-based, A549, cytoblot, luminescence, serum-stimulated (AID 1158).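 Also: serum-stimulated A549 lung adenocarcinoma cells; signal is phosphorylated S6 detected by cytoblot immunostaining with HRP secondary.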 As to conditions: A549 phospho-S6 cytoblot, 5 h, higher = more signal.
For experiment [8], the target named is NADPH oxidase 2 (Homo sapiens) (UniProt P04839). The experiment in a line: NOX2-dependent H2O2 signal modulators, primary screen, NOX inhibitor project, cell-based, HEK293-NOX2, PMA-stimulated, Amplex Red fluorescence (AID 1159). Also: test concentration not given here. To be noted: 45 min, higher = more signal, called active from +8 up or from −8 down.
Chain of NADPH oxidase 2 (Homo sapiens) (P04839 whole entry, looked up): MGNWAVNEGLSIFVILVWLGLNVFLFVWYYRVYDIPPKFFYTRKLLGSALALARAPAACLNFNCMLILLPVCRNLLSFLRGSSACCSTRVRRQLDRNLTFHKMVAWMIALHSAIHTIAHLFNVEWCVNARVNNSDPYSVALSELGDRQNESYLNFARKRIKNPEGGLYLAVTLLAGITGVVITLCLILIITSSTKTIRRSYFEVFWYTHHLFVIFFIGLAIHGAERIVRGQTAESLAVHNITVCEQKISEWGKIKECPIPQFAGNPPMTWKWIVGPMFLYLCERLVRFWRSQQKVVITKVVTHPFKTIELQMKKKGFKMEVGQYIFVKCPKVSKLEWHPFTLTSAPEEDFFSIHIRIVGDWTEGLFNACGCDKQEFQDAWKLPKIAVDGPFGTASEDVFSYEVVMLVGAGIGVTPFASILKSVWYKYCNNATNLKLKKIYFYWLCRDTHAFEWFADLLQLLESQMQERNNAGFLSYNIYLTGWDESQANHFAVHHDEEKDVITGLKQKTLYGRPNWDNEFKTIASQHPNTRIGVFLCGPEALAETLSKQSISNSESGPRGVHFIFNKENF
Experiment [9] has as its target NADPH oxidase 4 (Homo sapiens) (UniProt Q9NPH5). The experiment in a line: NOX4-dependent H2O2 signal modulators, primary screen, NOX inhibitor project, cell-based, HEK293-NOX4, tetracycline-induced, Amplex Red fluorescence (AID 1160). As to conditions: 45 min, higher = more signal, called active from +8 up or from −8 down.
In experiment [10] the target is NADPH oxidase 5 (Homo sapiens) (UniProt Q96PH1). Description: NOX5-dependent H2O2 signal modulators, primary screen, NOX inhibitor project, cell-based, HEK293-NOX5, Amplex Red fluorescence (AID 1161). As to conditions: HEK293-NOX5, ionomycin, 45 min, higher = more signal.
Chain of NADPH oxidase 5 (Homo sapiens) (Q96PH1 whole entry, looked up): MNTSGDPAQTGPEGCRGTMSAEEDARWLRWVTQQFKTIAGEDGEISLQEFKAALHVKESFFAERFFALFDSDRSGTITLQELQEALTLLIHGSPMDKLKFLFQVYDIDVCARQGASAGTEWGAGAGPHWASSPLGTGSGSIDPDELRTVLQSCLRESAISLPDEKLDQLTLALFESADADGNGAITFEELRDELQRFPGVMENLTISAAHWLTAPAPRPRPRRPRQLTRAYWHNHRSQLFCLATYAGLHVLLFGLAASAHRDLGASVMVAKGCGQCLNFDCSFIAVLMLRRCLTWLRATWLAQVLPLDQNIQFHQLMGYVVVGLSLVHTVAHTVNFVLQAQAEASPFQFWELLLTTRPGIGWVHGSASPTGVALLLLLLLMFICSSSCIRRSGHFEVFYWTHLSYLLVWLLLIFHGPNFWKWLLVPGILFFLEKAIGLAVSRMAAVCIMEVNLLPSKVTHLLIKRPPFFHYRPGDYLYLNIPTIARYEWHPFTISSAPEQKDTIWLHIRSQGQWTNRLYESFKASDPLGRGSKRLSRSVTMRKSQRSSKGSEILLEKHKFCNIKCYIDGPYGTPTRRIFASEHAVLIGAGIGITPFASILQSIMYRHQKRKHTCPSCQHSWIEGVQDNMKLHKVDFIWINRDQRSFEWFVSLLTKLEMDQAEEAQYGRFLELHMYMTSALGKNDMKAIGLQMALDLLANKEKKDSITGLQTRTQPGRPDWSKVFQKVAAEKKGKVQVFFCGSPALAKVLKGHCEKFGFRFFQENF
The nature of experiment [11]: A549 cell viability effects, profiling panel, calcein-AM fluorescence, 48 h, basal (AID 1162). Also: test concentration not given here. As to conditions: higher = more signal.
The nature of experiment [12]: adipocyte viability effects, profiling panel, cell-based, 3T3-L1 adipocytes, calcein-AM fluorescence, 48 h, basal (AID 1163). Also: test concentration not given here. To be noted: 3T3-L1 adipocytes viability, higher = more signal.
Experiment [13] is described as follows: HepG2 cell viability effects, profiling panel, calcein-AM fluorescence, 48 h, basal (AID 1164). Also: test concentration not given here. To be noted: higher = more signal.
Experiment [14] is described as follows: MM1S cell viability effects, profiling panel, calcein-AM fluorescence, 48 h, basal (AID 1165).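 Also: viability of MM1S multiple myeloma cells under basal unstimulated conditions; test concentration not given here.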 As to conditions: higher = more signal.
Experiment [15] can be described thus: basal RPMI8226 viability, no added stimulus, profiling panel, cell-based, calcein-AM fluorescence, 48 h, PK04 Diversity Set (AID 1166).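 Also: cells grown under basal conditions without added stimulus; test concentration not given here.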 To be noted: RPMI8226 myeloma viability, higher = more signal.
Experiment [16] can be described thus: basal HepG2 mitochondrial membrane potential changes, profiling panel, cell-based, JC-1 fluorescence, 24 h, 100 nL compound (AID 1167). Also: test concentration not given here. To be noted: higher = more signal.
A short description of experiment [17]: basal 3T3-L1 adipocyte mitochondrial potential changes, profiling panel, cell-based, JC-1 fluorescence, 3T3-L1 adipocytes, 24 h, 100 nL compound (AID 1168). Also: test concentration not given here. As to conditions: JC-1 mitochondrial fluorescence, higher = more signal, called active from +8 up or from −8 down.
Experiment [18] can be described thus: basal RPMI8226 mitochondrial membrane potential changes, profiling panel, cell-based, JC-1 fluorescence, 24 h, 100 nL compound (AID 1169). Also: test concentration not given here. As to conditions: RPMI8226 myeloma, JC-1 mitochondrial potential fluorescence, higher = more signal.
Experiment [19] is described as follows: basal MM1S mitochondrial membrane potential changes, profiling panel, cell-based, JC-1 fluorescence, 24 h, 100 nL compound (AID 1170). Also: test concentration not given here. To be noted: higher = more signal.
Experiment [20] can be described thus: A549 lung cancer cell viability effects, profiling panel, resazurin fluorescence, 24 h, PK04 Diversity Set (AID 1171). Also: test concentration not given here. As to conditions: higher = more signal, called active from +8 up or from −8 down.

Consider nine compounds from PubChem BioAssay.

Calls of active or inactive are those of the source.

Chain of NADPH oxidase 4 (Homo sapiens) (Q9NPH5 whole entry, looked up): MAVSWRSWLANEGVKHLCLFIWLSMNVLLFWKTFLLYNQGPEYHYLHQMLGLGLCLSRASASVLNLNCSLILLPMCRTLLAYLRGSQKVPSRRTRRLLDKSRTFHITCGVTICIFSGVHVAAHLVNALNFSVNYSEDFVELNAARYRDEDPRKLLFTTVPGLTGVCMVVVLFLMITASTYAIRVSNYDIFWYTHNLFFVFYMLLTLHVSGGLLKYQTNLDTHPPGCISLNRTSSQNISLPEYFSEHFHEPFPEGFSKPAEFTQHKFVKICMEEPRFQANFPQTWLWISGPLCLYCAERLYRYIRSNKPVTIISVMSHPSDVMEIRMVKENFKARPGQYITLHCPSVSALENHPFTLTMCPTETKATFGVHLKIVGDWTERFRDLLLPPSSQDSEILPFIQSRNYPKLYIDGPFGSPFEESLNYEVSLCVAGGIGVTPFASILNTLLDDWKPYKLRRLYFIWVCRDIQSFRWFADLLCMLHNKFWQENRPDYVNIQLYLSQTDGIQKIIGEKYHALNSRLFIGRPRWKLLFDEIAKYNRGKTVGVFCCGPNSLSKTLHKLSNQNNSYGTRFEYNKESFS

Turning to `C=C(CC1([C@@H](NP(=O)(c2ccccc2)c2ccccc2)[C@H]2C[C@@H]2CCN(C(=O)OCC)S(=O)(=O)c2ccc(C)cc2)CC1)c1ccccc1`, the z-score in experiment [1] was -1.42 (inactive); in experiment [3], 2.02 (inactive); in experiment [4], 0.939 (inactive); in experiment [5], 2.36 (inactive); in experiment [6] it was 1.28 (inactive); in [7] it was 0.603. Further, the z-score is 0.464 (inactive) in experiment [8]; -1.66 (inactive) in [9]; -3.34 in [10]; -2.02 in experiment [11]; 1.2 in [12]; -1.12 in [13]. Besides, the z-score was -0.798 in [14]; -3.89 in [15]; 4.8 in experiment [16]; -1.47 (inactive) in [17]; -0.699 in experiment [18]; -1.09 in experiment [19]. Moreover, the z-score in [20] is 0.789 (inactive). In experiment [2], this compound gave a composite z-score of 0.723.

On to `C=CCC(OC(C)=O)[C@@H]1[C@@H](N(Cc2cc3ccccc3o2)C(=O)Cc2ccc(OC)cc2)c2cc(OCCCO)ccc2N1C(=O)Cc1ccc2ccccc2c1` (stereo not given in full), for which the z-score was -0.476 (inactive) in experiment [1]; 2.63 (inactive) in [3]; -0.005 (inactive) in experiment [4]; 1.35 (inactive) in experiment [5]; 0.308 (inactive) in [6]; 0.638 in experiment [7]. Moreover, the z-score is -0.282 (inactive) in experiment [8]; -0.427 (inactive) in experiment [9]; 1.21 in experiment [10]; 0.583 in [11]; 0.592 in experiment [12]; -0.118 in experiment [13]. For the same compound, the z-score in experiment [14] is 0.0786; in experiment [15], -0.929; in [16], 2.27; in [17], -0.315 (inactive); in experiment [18] it was 0.00245; in experiment [19], -0.692. For the same compound, in experiment [20], the z-score is -1.16 (inactive). Besides, the composite z-score in [2] was 0.152.

For the compound `CC(C)(C)OC(=O)CC[C@]1(C(N)=O)N=C(c2ccc(OCCCO)cc2)O[C@H]1c1ccccc1CN=[N+]=[N-]`, the z-score was 0.434 (inactive) in experiment [1]; 21.6 (active) in [3]; 5.64 (inactive) in [4]; -0.173 (inactive) in [5]; 0.223 (inactive) in experiment [6]; 0.0054 in [7]. Besides, the z-score in experiment [8] was 0.709 (inactive); in [9] it was -0.508 (inactive); in experiment [10], 1.26; in experiment [11], 0.249; in experiment [12] it was 0.434; in experiment [13], 0.088. Moreover, the z-score is -0.0887 in [14]; -0.387 in experiment [15]; -1.01 in experiment [16]; 0.352 (inactive) in experiment [17]; 0.469 in experiment [18]; 0.0608 in [19]. In addition, the z-score in experiment [20] was 0.316 (inactive). Moreover, the composite z-score in experiment [2] amounted to 0.5.

Turning to `COCCCNC(=O)[C@@]1(Sc2ccc(C)cc2)CC(=O)N(C2CCCCC2)[C@@H]1c1ccc(CO)cc1I`, the z-score in experiment [1] is -0.251 (inactive); in experiment [3], 4.53 (inactive); in [4] it was 0.678 (inactive); in experiment [5], 0.0232 (inactive); in experiment [6], 0.5 (inactive); in experiment [7], -0.0285. The z-score in experiment [8] was 0.625 (inactive); in experiment [9], -0.102 (inactive); in experiment [10], 1.43; in [11], 0.564; in experiment [12], -0.363; in experiment [13], 0.0565. The z-score was -2.54 in experiment [14]; -2.33 in [15]; 0.634 in experiment [16]; -0.201 (inactive) in experiment [17]; -0.126 in experiment [18]; -1.24 in experiment [19]. Further, in experiment [20], the z-score is 0.804 (inactive). Moreover, the composite z-score in [2] is -0.649.

Regarding `CCCCC(=C=CC[C@@H](O)c1ccc(OCCO)cc1)C[C@@H](O)c1ccccn1`, the z-score is 0.26 (inactive) in experiment [1]; 15.7 (active) in [3]; 2.47 (inactive) in [4]; 0.871 (inactive) in experiment [5]; 0.849 (inactive) in experiment [6]; -0.787 in [7]. Besides, the z-score in [8] is -0.697 (inactive); in experiment [9], -0.351 (inactive); in experiment [10], -1.77; in [11], -0.0074; in experiment [12], 0.0358; in experiment [13] it was 0.333. For the same compound, the z-score in [14] was -2.63; in [15], -0.616; in [16] it was -1.05; in [17] it was -1.58 (inactive); in experiment [18], -0.674; in experiment [19], -0.94. Also, the z-score in experiment [20] was -0.477 (inactive). In [2], this compound gave a composite z-score of 0.122.

Turning to `CN(C)CCCCNC(=O)[C@H]1C[C@H]2C(=O)N[C@@H](Cc3ccccc3)C(=O)N2[C@H]1c1cccc(OCCO)c1`, the z-score was 2.11 (inactive) in experiment [1]; 2.68 (inactive) in [3]; -0.546 (inactive) in experiment [4]; -0.282 (inactive) in experiment [5]; -1.43 (inactive) in [6]; 0.331 in [7]. Further, the z-score in experiment [8] is 0.693 (inactive); in [9], 0.863 (inactive); in [10], 1.43; in experiment [11], -0.411; in experiment [12] it was -0.0901; in experiment [13], 0.219. The z-score in experiment [14] is 0.642; in experiment [15], 0.826; in experiment [16], 0.17; in experiment [17] it was -0.259 (inactive); in [18] it was 0.264; in experiment [19] it was -0.396. Besides, the z-score in [20] is 1.12 (inactive). The compound also returned a composite z-score in experiment [2] of 0.0751.

For the compound `C=CC[C@]1(C(=O)NCc2ccccc2)COC(c2ccc(OCCCO)cc2)=N1`, the z-score was 0.553 (inactive) in experiment [1]; 20.7 (active) in [3]; 6.37 (inactive) in [4]; 1.44 (inactive) in [5]; 0.541 (inactive) in [6]; -0.429 in experiment [7]. For the same compound, the z-score in [8] is -2.18 (inactive); in experiment [9], 0.00403 (inactive); in [10], -2.1; in experiment [11] it was -0.555; in experiment [12], 0.548; in experiment [13], -2.51. For the same compound, the z-score was -2.01 in experiment [14]; -0.953 in [15]; -3.22 in experiment [16]; -0.436 (inactive) in [17]; -0.4 in experiment [18]; -0.107 in experiment [19]. For the same compound, the z-score in experiment [20] was -0.256 (inactive). Further, the composite z-score in [2] is 0.743.

With `CC(C)c1ccc(NN2C(C(O)C(C)C)C=CC3C(=O)N(c4ccccc4)C(=O)C32)cc1` (stereo not given), the z-score is -0.671 (inactive) in [1]; 1.37 (inactive) in experiment [3]; 0.83 (inactive) in experiment [4]; 0.42 (inactive) in experiment [5]; 1.37 (inactive) in [6]; -0.452 in [7]. In addition, the z-score in [8] was -0.862 (inactive); in experiment [9] it was -4.22 (inactive); in [10], -4.95; in experiment [11], -0.149; in experiment [12], -0.0009; in experiment [13] it was -0.463. In addition, the z-score in experiment [14] is -0.871; in [15], -0.542; in experiment [16], -0.419; in experiment [17] it was -1.52 (inactive); in experiment [18], -0.692; in experiment [19], 0.54. In addition, in experiment [20], the z-score is -1.28 (inactive). Besides, the composite z-score in experiment [2] is 0.996.

Take `COC(=O)[C@@]1(Cc2ccc(OC)cc2)[C@H]2c3cc(C(=O)N(C)C)n(Cc4ccsc4Br)c3C[C@H]2CN1C(=O)c1ccccc1`: the z-score in experiment [1] is -0.218 (inactive); in [3], 4.25 (inactive); in experiment [4] it was 1.16 (inactive); in [5], 0.57 (inactive); in experiment [6], 0.814 (inactive); in [7] it was -0.87. The z-score in experiment [8] was 0.555 (inactive); in [9], 0.536 (inactive); in experiment [10] it was 0.316; in experiment [11] it was -0.299; in experiment [12] it was 0.157; in [13], 0.205. Also, the z-score is -0.859 in [14]; -0.51 in experiment [15]; 2.25 in experiment [16]; 0.171 (inactive) in [17]; -0.484 in [18]; -0.468 in experiment [19]. Besides, the z-score in [20] was 0.141 (inactive). Further, in experiment [2], the composite z-score turned out to be 0.456.
